Targets with a hit are over-represented here; the source holds about 8,800 in all. About 0.5% of all pairs of compound and target were hits.
Columns and labels:
Assay in all cases: log2 fold change, soluble protein after heating vs DMSO (PISA); higher = thermal stabilisation; K562 lysate, 10 uM; active = over 0.2 and 3.5 SD of the protein, either way, in both replicates (recomputed)
[1] = compound: C1=CC=C(C=C1)[C@H](COC2=CC3=C(C=C2)NC(=O)N3)NC(=O)C4=CC=CN(C4=O)CC5=CC(=C(C=C5)F)F
How it was run: (§1)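 To prepare the extract, K562 pellets were dounce-homogenised in PBS pH 7.4 with 1 mM MgCl2, giving crude material at 1 mg/mL protein. This was treated with 10 μM compound for 30 min, then heated in aliquots for 3 min over 48°C-58°C before pooling and addition of NP-40 to 0.5% at 4°C. Centrifugation at 21,000xg for 90 min left soluble protein in the supernatant, which TMTpro 16plex LC-MS/MS quantified with equalised channel sums. Results are log-two fold changes in thermal stability compared with solvent controls, from duplicates.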

[2] = compound: CC1=C(SC2=C1C(=N[C@H](C3=NN=C(N32)C)CC(=O)N)C4=CC=C(C=C4)Cl)C
How it was run: as §1

[3] = compound: CC1=C2C(=CC=C1)N=C(N(C2=O)C3=CC=CC=C3C)CN4C=NC5=C(N=CN=C54)N
How it was run: as §1

[4] = compound: Cc1sc2c(c1C)C(c1ccc(Cl)cc1)=N[C@@H](CC(=O)OC(C)(C)C)c1nnc(C)n1-2
How it was run: as §1

[5] = compound: c1ccc([C@@H]2C[C@H]2NC2CCNCC2)cc1
How it was run: as §1

Measured: log2 fold change

PLEKHF1 (UniProt Q96S99)
inactive: [1] -0.019 | [2] 0.034 | [3] 0.029 | [4] 0.01 | [5] 0.014

PHKG2 (UniProt P15735)
inactive: [1] 0.039 | [2] -0.038 | [3] -0.037 | [4] -0.002 | [5] -0.022

PRKCD (UniProt Q05655)
inactive: [1] 0.003 | [2] 0.022 | [3] 0.028 | [4] -0.003 | [5] 0.023

PIK3CG (UniProt P48736)
UniProt P48736, sequence (P48736 whole entry, looked up): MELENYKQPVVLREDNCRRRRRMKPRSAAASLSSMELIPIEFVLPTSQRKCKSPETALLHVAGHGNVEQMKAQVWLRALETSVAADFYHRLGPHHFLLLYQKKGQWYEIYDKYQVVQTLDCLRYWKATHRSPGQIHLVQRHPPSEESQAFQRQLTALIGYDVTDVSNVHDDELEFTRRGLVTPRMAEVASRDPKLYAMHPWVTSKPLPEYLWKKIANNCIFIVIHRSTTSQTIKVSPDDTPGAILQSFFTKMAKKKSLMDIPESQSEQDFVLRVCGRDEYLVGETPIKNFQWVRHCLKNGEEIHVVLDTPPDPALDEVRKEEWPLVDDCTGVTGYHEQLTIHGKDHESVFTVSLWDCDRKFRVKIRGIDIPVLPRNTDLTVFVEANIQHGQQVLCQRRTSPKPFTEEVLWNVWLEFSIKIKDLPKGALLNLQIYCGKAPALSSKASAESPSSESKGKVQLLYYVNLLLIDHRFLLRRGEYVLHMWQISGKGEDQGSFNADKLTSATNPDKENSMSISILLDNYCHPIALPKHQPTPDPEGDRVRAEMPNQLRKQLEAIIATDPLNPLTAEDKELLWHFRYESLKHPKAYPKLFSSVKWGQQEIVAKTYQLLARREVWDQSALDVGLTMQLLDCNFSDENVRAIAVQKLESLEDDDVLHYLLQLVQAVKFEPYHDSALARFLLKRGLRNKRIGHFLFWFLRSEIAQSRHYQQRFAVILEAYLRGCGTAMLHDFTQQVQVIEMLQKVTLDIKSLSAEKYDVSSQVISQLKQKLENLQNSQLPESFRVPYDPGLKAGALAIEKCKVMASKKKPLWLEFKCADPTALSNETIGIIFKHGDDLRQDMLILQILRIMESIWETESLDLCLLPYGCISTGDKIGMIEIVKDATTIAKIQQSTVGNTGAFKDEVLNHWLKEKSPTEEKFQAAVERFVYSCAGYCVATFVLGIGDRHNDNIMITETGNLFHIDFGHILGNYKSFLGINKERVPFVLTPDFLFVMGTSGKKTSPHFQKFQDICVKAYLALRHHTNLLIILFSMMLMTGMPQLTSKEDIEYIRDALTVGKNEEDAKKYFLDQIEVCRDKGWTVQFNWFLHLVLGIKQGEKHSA
inactive: [1] -0.076 | [2] -0.065 | [3] 0.109 | [4] -0.047 | [5] -0.105

PLEKHO2 (UniProt Q8TD55)
inactive: [1] -0.158 | [2] 0.077 | [3] -0.076 | [4] -0.107 | [5] 0.043

POLR2M (UniProt P0CAP2)
inactive: [1] 0.026 | [2] -0.005 | [3] 0.025 | [4] 0.024 | [5] 0.005

POLA1 (UniProt P09884)
inactive: [1] 0.006 | [2] 0.01 | [3] 0.037 | [4] -0.002 | [5] 0.002

PHF14 (UniProt O94880)
inactive: [1] 0.048 | [2] 0.025 | [3] -0.038 | [4] 0.019

PRKDC (UniProt P78527)
inactive: [1] -0.073 | [2] -0.123 | [3] -0.064 | [4] 0.028 | [5] -0.048

POLR2F (UniProt P61218)
inactive: [1] 0.013 | [2] -0.105 | [3] -0.163 | [4] 0.381 | [5] 0.359

PPP1R12B isoform 6 (UniProt O60237)
inactive: [1] 0.043 | [2] 0.033 | [3] 0.088 | [4] -0.145

PDF (UniProt Q9HBH1)
inactive: [1] -0.056 | [2] -0.007 | [3] -0.024 | [4] 0.024 | [5] 0.028

PCBP2 (UniProt F8W0G4)
inactive: [1] 0.16 | [2] 0.052 | [3] 0.043 | [4] 0.103

PMS1 (UniProt P54277)
inactive: [1] -0.011 | [2] -0.056 | [3] 0 | [4] -0.06 | [5] -0.006

PPP2R5B (UniProt Q15173)
inactive: [1] -0.08 | [2] -0.037 | [3] -0.024 | [4] -0.006 | [5] 0.066

PCLAF (UniProt Q15004)
UniProt Q15004, sequence (Q15004 whole entry, looked up): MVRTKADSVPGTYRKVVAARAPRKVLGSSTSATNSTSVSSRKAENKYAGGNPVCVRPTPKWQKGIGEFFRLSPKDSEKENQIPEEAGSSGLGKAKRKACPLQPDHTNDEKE
inactive: [1] 0.053 | [2] 0.016 | [3] -0.037 | [4] -0.059 | [5] -0.039

PGGT1B (UniProt P53609)
inactive: [1] -0.055 | [2] 0.021 | [3] -0.013 | [4] -0.004 | [5] 0.064

PITRM1 isoform 2 (UniProt Q5JRX3)
inactive: [1] 0.158 | [2] -0.193 | [3] 0.005 | [4] 0.04 | [5] 0.01

PPP2R5C isoform 5 (UniProt Q13362)
UniProt Q13362, sequence (Q13362 whole entry, looked up): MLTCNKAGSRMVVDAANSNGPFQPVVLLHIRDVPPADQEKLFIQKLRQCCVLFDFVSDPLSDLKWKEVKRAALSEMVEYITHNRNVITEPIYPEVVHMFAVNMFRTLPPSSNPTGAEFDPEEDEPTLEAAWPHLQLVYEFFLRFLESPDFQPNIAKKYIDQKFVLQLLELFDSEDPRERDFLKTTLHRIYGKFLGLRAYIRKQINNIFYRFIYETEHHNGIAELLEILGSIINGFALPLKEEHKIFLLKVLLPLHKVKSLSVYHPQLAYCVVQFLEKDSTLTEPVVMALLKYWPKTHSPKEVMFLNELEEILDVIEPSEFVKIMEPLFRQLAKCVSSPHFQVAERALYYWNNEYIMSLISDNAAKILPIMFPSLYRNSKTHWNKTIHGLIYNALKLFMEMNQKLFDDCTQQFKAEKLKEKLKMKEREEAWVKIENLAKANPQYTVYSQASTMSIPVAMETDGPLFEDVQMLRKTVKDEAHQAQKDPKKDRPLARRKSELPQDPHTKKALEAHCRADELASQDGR
inactive: [1] -0.068 | [2] 0.011 | [3] -0.02 | [4] -0.024 | [5] 0.071

PDXK (UniProt O00764)
inactive: [1] 0.014 | [2] -0.039 | [3] -0.029 | [4] -0.028 | [5] -0.056

POMP (UniProt Q9Y244)
UniProt Q9Y244, sequence (Q9Y244 whole entry, looked up): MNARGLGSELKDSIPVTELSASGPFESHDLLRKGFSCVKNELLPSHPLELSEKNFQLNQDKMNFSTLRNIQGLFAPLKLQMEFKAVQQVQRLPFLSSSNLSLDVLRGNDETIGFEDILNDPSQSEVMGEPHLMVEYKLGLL
inactive: [1] 0.077 | [2] -0.053 | [3] 0.045 | [4] -0.036 | [5] 0.061

PPP1R8 (UniProt Q12972)
inactive: [1] 0.006 | [2] 0.017 | [3] 0.003 | [4] 0.059 | [5] -0.142

PSTPIP2 (UniProt Q9H939)
inactive: [1] 0 | [2] -0.01 | [3] 0.046 | [4] 0 | [5] 0.027

PDE2A (UniProt O00408)
UniProt O00408, sequence (O00408 whole entry, looked up): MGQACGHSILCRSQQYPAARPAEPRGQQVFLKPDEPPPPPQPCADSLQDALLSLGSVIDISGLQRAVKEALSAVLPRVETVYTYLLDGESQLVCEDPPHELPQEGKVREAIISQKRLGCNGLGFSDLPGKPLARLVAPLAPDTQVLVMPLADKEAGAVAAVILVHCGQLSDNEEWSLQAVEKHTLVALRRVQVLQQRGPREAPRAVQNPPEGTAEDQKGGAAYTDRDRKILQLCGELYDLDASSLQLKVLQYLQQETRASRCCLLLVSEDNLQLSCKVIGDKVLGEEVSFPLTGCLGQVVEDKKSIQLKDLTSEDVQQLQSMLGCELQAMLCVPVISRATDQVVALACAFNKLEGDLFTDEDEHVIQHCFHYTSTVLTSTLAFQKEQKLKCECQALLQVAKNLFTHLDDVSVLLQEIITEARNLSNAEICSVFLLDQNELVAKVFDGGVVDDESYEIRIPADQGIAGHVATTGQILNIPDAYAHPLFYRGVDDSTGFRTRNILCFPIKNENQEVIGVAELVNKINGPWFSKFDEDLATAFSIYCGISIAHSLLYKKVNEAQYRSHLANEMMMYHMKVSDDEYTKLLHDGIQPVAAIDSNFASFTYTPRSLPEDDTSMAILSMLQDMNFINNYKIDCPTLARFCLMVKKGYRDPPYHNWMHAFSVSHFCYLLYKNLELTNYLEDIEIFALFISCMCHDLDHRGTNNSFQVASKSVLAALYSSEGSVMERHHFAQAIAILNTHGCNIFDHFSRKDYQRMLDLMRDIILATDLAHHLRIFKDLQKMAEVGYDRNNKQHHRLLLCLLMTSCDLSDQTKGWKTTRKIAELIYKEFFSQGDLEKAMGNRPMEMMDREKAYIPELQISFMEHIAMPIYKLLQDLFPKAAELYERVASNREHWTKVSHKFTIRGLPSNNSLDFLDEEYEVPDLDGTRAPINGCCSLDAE
inactive: [1] 0.012 | [2] 0.067 | [3] 0.163 | [4] 0.039 | [5] 0

PKN1 isoform 2 (UniProt Q16512)
inactive: [1] -0.003 | [2] 0.017 | [3] 0.023 | [4] 0.029 | [5] 0.022

PDIA4 (UniProt P13667)
inactive: [1] -0.004 | [2] -0.006 | [3] -0.009 | [4] 0.002 | [5] 0.037

PDCD6IP isoform 2 (UniProt Q8WUM4)
inactive: [1] -0.019 | [2] -0.004 | [3] 0.018 | [4] 0.02 | [5] 0.056

PTMA isoform 2 (UniProt P06454)
UniProt P06454, sequence (P06454 whole entry, looked up): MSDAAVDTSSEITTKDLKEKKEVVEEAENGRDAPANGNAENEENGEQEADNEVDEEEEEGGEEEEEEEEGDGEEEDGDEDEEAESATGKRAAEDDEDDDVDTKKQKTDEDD
inactive: [1] 0.098 | [2] -0.016

PIK3CB (UniProt P42338)
inactive: [1] -0.066 | [2] -0.054 | [4] -0.049 | [5] -0.033
active: [3] 0.518

PCBP3 (UniProt P57721)
inactive: [1] -0.028 | [2] 0.014 | [3] -0.026 | [4] 0.021 | [5] 0

PTPN7 isoform 3 (UniProt P35236)
inactive: [1] -0.028 | [2] 0.002 | [3] -0.031 | [4] 0.015 | [5] -0.012

PRIMPOL (UniProt Q96LW4)
UniProt Q96LW4, sequence (Q96LW4 whole entry, looked up): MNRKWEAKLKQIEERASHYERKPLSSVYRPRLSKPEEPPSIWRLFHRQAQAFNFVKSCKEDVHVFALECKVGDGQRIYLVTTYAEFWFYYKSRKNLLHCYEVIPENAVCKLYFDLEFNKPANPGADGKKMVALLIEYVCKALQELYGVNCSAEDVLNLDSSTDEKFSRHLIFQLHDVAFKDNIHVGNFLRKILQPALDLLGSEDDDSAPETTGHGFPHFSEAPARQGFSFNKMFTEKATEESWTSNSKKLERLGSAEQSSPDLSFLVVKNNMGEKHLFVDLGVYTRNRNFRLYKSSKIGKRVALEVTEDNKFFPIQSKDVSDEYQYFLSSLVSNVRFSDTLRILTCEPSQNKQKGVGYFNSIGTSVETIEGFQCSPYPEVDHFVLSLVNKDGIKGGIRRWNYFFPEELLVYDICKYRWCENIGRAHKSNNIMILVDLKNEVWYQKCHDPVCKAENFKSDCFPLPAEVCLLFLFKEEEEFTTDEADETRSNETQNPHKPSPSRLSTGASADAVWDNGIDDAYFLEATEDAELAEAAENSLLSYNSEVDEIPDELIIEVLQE
inactive: [1] 0.009 | [2] 0.009 | [3] -0.015 | [4] -0.024

PWP1 (UniProt Q13610)
inactive: [1] 0.041 | [2] -0.041 | [3] -0.052 | [4] -0.004 | [5] 0.088

PTGS1 isoform 6 (UniProt P23219)
inactive: [1] -0.007 | [2] -0.035 | [3] 0.077 | [4] -0.026 | [5] -0.11

PFAS (UniProt O15067)
inactive: [1] 0.007 | [2] 0.017 | [3] 0.02 | [4] 0.042 | [5] 0.023

PIKFYVE (UniProt Q9Y2I7)
inactive: [1] -0.005 | [2] 0.007 | [3] 0.016 | [4] 0.054 | [5] -0.03

PHC1 (UniProt P78364)
inactive: [1] 0.025 | [2] 0.001 | [3] 0.041 | [4] -0.049

PCYT1B (UniProt Q9Y5K3)
inactive: [1] -0.006 | [2] 0.033 | [3] -0.01 | [4] -0.03 | [5] -0.073

PCF11 (UniProt O94913)
UniProt O94913, sequence (O94913 whole entry, looked up): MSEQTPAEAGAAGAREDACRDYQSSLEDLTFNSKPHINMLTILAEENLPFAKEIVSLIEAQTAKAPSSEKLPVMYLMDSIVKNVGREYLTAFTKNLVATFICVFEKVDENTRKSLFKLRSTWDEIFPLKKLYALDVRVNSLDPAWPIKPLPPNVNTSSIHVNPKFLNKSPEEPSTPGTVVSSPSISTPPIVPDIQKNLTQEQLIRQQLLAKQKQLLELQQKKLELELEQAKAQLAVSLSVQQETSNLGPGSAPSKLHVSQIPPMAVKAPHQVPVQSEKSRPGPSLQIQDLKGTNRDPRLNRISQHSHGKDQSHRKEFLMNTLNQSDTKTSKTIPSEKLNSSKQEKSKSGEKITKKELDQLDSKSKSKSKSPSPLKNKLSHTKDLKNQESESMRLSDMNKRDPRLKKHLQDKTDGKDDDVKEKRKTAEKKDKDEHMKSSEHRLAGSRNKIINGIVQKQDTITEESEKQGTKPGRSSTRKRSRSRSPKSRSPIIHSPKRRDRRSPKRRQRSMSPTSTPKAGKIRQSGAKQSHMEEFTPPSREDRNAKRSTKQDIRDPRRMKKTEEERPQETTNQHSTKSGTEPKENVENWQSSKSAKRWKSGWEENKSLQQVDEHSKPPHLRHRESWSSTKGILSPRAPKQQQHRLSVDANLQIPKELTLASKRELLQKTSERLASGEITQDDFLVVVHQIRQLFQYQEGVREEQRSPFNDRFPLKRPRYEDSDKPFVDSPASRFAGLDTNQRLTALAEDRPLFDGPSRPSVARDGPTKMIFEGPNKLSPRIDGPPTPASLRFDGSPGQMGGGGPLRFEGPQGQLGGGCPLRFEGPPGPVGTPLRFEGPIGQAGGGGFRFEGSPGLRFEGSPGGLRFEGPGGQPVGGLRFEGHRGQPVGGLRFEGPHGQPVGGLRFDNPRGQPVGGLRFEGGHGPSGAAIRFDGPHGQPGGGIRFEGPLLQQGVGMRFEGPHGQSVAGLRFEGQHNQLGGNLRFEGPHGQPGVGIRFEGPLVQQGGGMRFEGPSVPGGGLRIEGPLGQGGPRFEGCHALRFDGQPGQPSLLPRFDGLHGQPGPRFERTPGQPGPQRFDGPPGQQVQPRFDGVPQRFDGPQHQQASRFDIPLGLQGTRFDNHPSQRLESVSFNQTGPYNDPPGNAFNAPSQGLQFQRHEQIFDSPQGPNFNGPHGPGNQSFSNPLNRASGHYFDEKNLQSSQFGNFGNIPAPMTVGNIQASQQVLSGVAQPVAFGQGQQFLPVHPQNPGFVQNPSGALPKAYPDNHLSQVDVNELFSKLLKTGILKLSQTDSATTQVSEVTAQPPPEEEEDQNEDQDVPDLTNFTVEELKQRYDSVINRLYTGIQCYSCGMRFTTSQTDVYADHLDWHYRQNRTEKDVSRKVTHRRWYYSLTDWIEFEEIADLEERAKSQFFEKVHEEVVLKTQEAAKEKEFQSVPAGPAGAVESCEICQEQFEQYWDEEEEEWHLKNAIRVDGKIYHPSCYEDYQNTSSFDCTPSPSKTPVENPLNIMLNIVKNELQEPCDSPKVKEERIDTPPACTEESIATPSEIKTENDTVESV
inactive: [1] -0.135 | [2] 0.018 | [3] 0.022 | [4] 0.008 | [5] 0.079

PRKAR2B (UniProt P31323)
inactive: [1] -0.028 | [2] 0.018 | [3] 0.011 | [4] -0.002 | [5] 0.068

PUS1 (UniProt Q9Y606)
inactive: [1] 0 | [2] 0.014 | [3] 0.013 | [4] -0.024 | [5] 0.029

POLR3E (UniProt Q9NVU0)
inactive: [1] -0.031 | [2] -0.003 | [3] -0.001 | [4] -0.002 | [5] -0.012

PHACTR4 isoform 2 (UniProt Q8IZ21)
inactive: [1] 0.03 | [2] 0 | [3] 0.014 | [4] 0.028 | [5] 0.264

PHGDH (UniProt O43175)
inactive: [1] -0.014 | [2] 0.017 | [3] 0.047 | [4] 0.046 | [5] 0.052

PPP1R14C (UniProt Q8TAE6)
inactive: [1] -0.019 | [2] 0.024 | [3] 0.051 | [4] -0.078 | [5] -0.147

PRKCSH isoform 2 (UniProt P14314)
inactive: [1] 0.084 | [2] -0.09 | [3] -0.067 | [4] -0.128 | [5] -0.33

PLEKHA5 isoform 6 (UniProt Q9HAU0)
inactive: [1] 0 | [2] -0.112 | [3] -0.06 | [4] -0.013 | [5] 0.045

PTPN23 (UniProt Q9H3S7)
inactive: [1] -0.033 | [2] 0.011 | [3] 0.007 | [4] 0.024 | [5] 0

POC5 (UniProt Q8NA72)
inactive: [1] 0.016 | [2] -0.052 | [3] 0.161 | [4] 0.17 | [5] -0.097

POLB (UniProt P06746)
inactive: [1] -0.02 | [2] -0.005 | [3] 0.028 | [4] 0.041 | [5] 0.021

PXMP4 (UniProt Q9Y6I8)
inactive: [1] -0.096 | [2] -0.022 | [3] -0.026 | [4] -0.191 | [5] 0.041

PICALM (UniProt H0YEH1)
inactive: [1] 0.018 | [2] -0.027 | [3] -0.138 | [4] 0.075 | [5] -0.303

POLR2B (UniProt P30876)
inactive: [1] -0.021 | [2] 0.024 | [3] 0.019 | [4] 0.021 | [5] 0.013

PRAME (UniProt P78395)
inactive: [1] -0.009 | [2] 0.014 | [3] 0.014 | [4] -0.008 | [5] 0.026
